Test results as given in PubChem BioAssay (NCATS).
Inconclusive results are not listed. Activity calls are given as the source filed them. Calls follow the shape of the dose curve; as a rule, active = well fitted curve in the direction sought with a large enough effect; inconclusive = small, poorly fitted or top-dose-only effect, or another doubt; inactive = no such curve, though single readings can be large; an effect the other way counts as inactive or inconclusive.

Experiments:
[1] = molecular target: T1, Hexokinase-4 (Homo sapiens) + Glucokinase regulatory protein (Homo sapiens) (UniProt P35557+Q14397); experiment: qHTS assay for inhibitors of recombinant human GCK-GKRP interaction: ADP-Glo assay (AID 743206);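 also: plate controls were DMSO plus enzyme for no effect and no enzyme for full effect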
T1 sequence (P35557 whole entry, looked up): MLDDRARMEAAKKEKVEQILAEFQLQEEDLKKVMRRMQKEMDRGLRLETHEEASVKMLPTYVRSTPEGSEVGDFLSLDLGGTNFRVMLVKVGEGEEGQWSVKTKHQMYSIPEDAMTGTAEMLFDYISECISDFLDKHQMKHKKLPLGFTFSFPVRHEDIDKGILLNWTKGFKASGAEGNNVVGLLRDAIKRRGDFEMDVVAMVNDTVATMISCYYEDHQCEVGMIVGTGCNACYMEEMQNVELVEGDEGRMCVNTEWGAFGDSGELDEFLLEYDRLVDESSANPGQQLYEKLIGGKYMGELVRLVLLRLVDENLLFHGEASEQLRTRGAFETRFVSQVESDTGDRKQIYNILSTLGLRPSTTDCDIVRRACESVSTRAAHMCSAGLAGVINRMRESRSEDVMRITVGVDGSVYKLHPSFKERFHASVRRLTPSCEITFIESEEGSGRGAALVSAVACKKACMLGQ
T1 sequence (Q14397 whole entry, looked up): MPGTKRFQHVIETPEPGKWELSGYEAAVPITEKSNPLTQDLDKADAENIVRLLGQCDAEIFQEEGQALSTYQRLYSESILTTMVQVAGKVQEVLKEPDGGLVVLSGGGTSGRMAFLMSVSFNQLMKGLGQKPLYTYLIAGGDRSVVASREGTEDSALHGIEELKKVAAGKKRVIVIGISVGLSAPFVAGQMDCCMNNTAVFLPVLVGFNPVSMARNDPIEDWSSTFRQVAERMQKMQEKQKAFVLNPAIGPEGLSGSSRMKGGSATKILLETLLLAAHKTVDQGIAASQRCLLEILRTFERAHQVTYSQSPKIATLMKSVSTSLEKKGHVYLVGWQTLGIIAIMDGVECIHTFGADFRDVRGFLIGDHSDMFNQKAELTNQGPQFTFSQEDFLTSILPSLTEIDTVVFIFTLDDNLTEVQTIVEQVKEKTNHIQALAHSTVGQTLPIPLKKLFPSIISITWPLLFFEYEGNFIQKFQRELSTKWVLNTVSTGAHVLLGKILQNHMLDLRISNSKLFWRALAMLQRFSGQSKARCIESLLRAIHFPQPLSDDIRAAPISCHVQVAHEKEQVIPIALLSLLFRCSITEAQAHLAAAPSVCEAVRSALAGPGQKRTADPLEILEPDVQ
In short: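 Pin-transferred compounds meet a 15 nM GST-GCK/15 nM FLAG-GKRP/2 uM S6P mix (dispense concentrations). ATP is then added to 0.4 mM final with 5 mM glucose, and the reaction runs 60 min at room temperature. ADP is quantified luminescently.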

[2] = molecular target: T1, Hexokinase-4 (Homo sapiens) + Glucokinase regulatory protein (Homo sapiens); experiment: qHTS assay for inhibitors of recombinant human GCK-GKRP interaction: HTRF assay (AID 743207);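 also: 0% = DMSO with GCK present and -100% = DMSO wells lacking GCK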
In short: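 5 nM GST-GCK + 5 nM FLAG-GKRP + 2 uM S6P, pH 7.1 buffer (25 mM Hepes, 2 mM MgCl2, 25 mM KCl, 1 mM DTT, Tween/BSA); pin-transferred cpd; anti-FLAG XL665/anti-GST K; 60 min RT; HTRF.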

[3] = qHTS Assay for Identifying Gametocytocidal Compounds (AID 743244);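 also: % is scaled to controls: 0 for no effect and ±100 for the full control effect; actives lower the fluorescent signal which means gametocytes are killed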; conditions: P. falciparum 3D7 stage III-V gametocytes, alamarBlue, 72 h; max response: hits give low values
In short: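 Using 20,000 stage III–V 3D7 gametocytes per well, compounds were incubated 72 h under 37 °C/5% CO2. Viability was then assessed by 24 h alamarBlue reduction, measured fluorometrically at 525/598 nm.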

[4] = NS1 protein of Zika virus - qHTS assay to identify small molecule inhibitors in human HEK 293 cells (AID 1347053);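 also: series mostly up to about 46 µM; plate controls were infected untreated cells for no effect and uninfected cells for full effect; nearly all actives have a fitted effect of over 55% in size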
In short: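 In this cell-based screen, HEK 293 cultures received compound for one hour before Zika MR766 at MOI = 0.5. NS1 was quantified 24 hours later by TR-FRET, normalized to virus-free wells and infected wells.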

[5] = molecular target: Tyrosine-protein phosphatase non-receptor type substrate 1 (Homo sapiens) + Leukocyte surface antigen CD47 (Homo sapiens) (UniProt P78324+Q08722); experiment: CD47-SIRPalpha protein protein interaction - Alpha assay qHTS validation (AID 1347059);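 also: bead proximity luminescence from CD47 binding SIRPalpha after compound preincubation with SIRPalpha; % is scaled to controls: 0 for no effect and ±100 for the full control effect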
Chain of Tyrosine-protein phosphatase non-receptor type substrate 1 (Homo sapiens) + Leukocyte surface antigen CD47 (Homo sapiens) (P78324 whole entry, looked up, the tested form may be a part): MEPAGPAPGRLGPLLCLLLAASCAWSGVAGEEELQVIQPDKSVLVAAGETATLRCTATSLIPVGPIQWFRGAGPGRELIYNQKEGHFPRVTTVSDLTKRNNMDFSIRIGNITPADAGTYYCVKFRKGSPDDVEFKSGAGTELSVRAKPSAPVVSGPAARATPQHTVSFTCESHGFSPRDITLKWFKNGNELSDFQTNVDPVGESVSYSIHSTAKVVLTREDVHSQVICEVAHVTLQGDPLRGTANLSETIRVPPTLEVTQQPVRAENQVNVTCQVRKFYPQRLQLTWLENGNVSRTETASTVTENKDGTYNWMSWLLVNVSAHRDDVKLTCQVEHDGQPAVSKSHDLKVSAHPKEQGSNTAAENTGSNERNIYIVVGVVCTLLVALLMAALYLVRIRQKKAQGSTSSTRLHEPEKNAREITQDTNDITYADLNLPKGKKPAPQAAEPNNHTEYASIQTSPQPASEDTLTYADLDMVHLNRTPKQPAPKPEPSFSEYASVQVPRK
Chain of Tyrosine-protein phosphatase non-receptor type substrate 1 (Homo sapiens) + Leukocyte surface antigen CD47 (Homo sapiens) (Q08722 whole entry, looked up, the tested form may be a part): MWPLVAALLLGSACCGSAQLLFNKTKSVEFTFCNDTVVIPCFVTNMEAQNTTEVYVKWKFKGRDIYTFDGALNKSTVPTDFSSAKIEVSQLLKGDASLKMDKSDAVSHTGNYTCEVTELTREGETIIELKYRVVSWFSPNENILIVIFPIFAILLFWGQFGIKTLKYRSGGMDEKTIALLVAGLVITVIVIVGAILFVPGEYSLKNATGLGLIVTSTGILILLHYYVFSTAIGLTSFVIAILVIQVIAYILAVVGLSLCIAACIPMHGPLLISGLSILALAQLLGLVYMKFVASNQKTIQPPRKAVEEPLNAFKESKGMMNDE
In short: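 In PBS (pH 7.4) with 0.05% IGEPAL CA-630, compound is preincubated with biotin-Avi-SIRPalpha ectodomain before His-CD47 ectodomain and affinity beads are added. Light-protected room-temperature incubations; AlphaScreen readout.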

[6] = molecular target: Parathyroid hormone/parathyroid hormone-related peptide receptor (Homo sapiens) (UniProt Q03431); experiment: qHTS for PTHR1 Agonists: Optimization Screen against the NCGC LOPAC library (AID 1347079);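 also: GloSensor cAMP luminescence in HEK-293 GP2 cells expressing human PTHR1 with IBMX; 0% is about no effect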
Chain of Parathyroid hormone/parathyroid hormone-related peptide receptor (Homo sapiens) (Q03431 whole entry, looked up): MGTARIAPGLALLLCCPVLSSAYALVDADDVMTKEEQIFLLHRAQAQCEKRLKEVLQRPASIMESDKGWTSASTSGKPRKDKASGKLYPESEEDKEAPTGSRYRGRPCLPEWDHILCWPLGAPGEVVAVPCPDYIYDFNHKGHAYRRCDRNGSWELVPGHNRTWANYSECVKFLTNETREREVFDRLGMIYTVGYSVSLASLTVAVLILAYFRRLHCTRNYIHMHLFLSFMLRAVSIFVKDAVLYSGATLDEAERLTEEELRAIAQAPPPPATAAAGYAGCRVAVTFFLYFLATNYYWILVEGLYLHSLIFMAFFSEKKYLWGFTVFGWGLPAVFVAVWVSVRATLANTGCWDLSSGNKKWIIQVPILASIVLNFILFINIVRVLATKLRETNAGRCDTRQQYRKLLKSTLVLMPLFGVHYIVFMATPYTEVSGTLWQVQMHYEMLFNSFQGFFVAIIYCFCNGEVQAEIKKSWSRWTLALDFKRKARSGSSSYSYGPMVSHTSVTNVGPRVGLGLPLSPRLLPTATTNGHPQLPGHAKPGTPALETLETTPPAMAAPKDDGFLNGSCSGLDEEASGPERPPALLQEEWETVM
In short: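 HEK-293 GP2 cells, PTHR1 + GloSensor cAMP; 3000 cells/well, o/n. Luciferin + IBMX 0.5mM each (stock), 1 hr 37C. Cpd titration, 1 hr 37C. Lum after 15 min RT. Ctrl M-PTH(1-15) top 10uM.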

[7] = molecular target: N-terminal Xaa-Pro-Lys N-methyltransferase 1 (Homo sapiens) (UniProt Q9BV86); experiment: qHTS Assay for Inhibitors of N-terminal methyltransferase 1 (NTMT1): LOPAC validation of the NTMT1 SAHH-coupled ThioGlo3 Assay (AID 1347143);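 also: SAH from peptide methylation measured as thiol fluorescence via SAHH coupling and ThioGlo3; potency is read from the fitted curve at half-maximal effect; nearly all actives have a fitted effect of over 70% in size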
Chain of N-terminal Xaa-Pro-Lys N-methyltransferase 1 (Homo sapiens) (Q9BV86 whole entry, looked up): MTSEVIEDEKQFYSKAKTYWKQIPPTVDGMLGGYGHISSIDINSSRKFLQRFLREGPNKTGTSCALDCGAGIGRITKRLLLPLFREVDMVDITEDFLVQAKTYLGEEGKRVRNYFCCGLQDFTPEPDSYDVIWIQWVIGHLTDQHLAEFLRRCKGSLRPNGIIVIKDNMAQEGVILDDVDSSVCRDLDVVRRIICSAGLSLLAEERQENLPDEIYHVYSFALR
In short: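 In this qHTS pilot against the LOPAC set, 125nM NTMT1 met compounds tested at multiple concentrations, and fluorescence was normalized to background.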

[8] = test system: Zika virus NS2B-NS3 protease (unlinked); experiment: Optimization of GU AMC qHTS for Zika virus inhibitors: Unlinked NS2B-NS3 protease assay (AID 1347151); also: potency is read from the fitted curve at half-maximal effect; nearly all actives have a fitted effect of over 80% in size
In short: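 Unlinked protease (25 nM final); buffer 10 mM Tris-HCl pH 8.0 + 0.01% Tween 20; AMC substrate; 15 min RT, dark; Δfluorescence normalized to no-inhibitor/no-enzyme controls; 4-parameter Hill fit.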

[9] = qHTS to identify inhibitors of the type 1 interferon - major histocompatibility complex class I in skeletal muscle: primary screen against the NCATS LOPAC collection (AID 1347405);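 also: lytic HiBiT luminescence reporting HLA-B protein level; % is scaled to controls: 0 for no effect and ±100 for the full control effect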
In short: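 After 24 h at 37 C with compounds (7-point, 1:4.3 dilutions, 46 uM top final) plus 4 ng/ml IFN-beta, luminescence from lytic HiBiT detection was measured. HLA-B*08:01 in C25cl48 myoblasts carried an endogenous C-terminal HiBiT tag; medium lacked dexamethasone.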

[10] = qHTS for inhibitors of adenylyl cyclases using a fission yeast platform: a pilot screen against the NCATS LOPAC library (AID 1347410);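 also: plate controls were DMSO vehicle for no effect and DPI positive control for full effect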
In short: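 Fission yeast qHTS: CHP2027 cells (AC9-GNAS-PDE4D2, fbp1-GFP), 5x10^6 cells/mL working density, EMM + His/Lys/Ura; LOPAC at up to 57 µM final; 18 h dark, 30C; GFP by laser cytometry. DPI positive control, DMSO vehicle.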

[11] = Validation qHTS assay for inhibitors of Activation Induced Cytidine Deaminase (AID): UDG Counterscreen signal (AID 1347427); also: 0% is about no effect
In short: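 Fluorescence at 560 nm excitation, 665 nm emission reports UDG signal after 250 mM NaOH (2x) addition and 30 min. Enzymes (AID 1 uM, UDG 2 U/mL, at 4/3x) preincubated 10 min with compound, then 4 h with 4x 250 nM DJC20/DJC23 substrate at room temperature.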

[12] = molecular target: Single-stranded DNA cytosine deaminase (Homo sapiens) (UniProt Q9GZX7); experiment: Validation qHTS assay for inhibitors of Activation Induced Cytidine Deaminase (AID): AID signal (AID 1347429); also: % is scaled to controls: 0 for no effect and ±100 for the full control effect
In short: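 Compounds (final up to 114 uM) preincubated with AID plus UDG; 250 nM DJC20/DJC23 substrate mix (4x stock) added, 4 hr at room temperature, then NaOH, 30 min. Read 1 fluorescence at 540 nm excitation, 590 nm emission.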

[13] = Primary qHTS for inhibitors of La Crosse Virus (LACV) - induced cell death in SH-SY5Y cells (AID 1508616);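 also: top concentration of the series differs between compounds; 0% = infected DMSO wells and 100% = uninfected DMSO wells; higher means more rescue of cells from virus-induced death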
In short: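 Rescue of virus-induced death was read as ATPLite luminescence after 6 days at 37C, scaled between DMSO wells with LACV and without virus. Cells were SH-SY5Y, 6000/well, infected at 0.01 MOI after compound addition.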

[14] = molecular target: Calcium and integrin-binding protein 1 (Homo sapiens) (UniProt Q99828); experiment: Validation qHTS for Identification of Calcium Integrin Binding protein 1 (CIB1) Competitor (AID 1508618); also: % is scaled to controls: 0 for no effect and ±100 for the full control effect
In short: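 CIB1-GST (1 uM final) in 5 mM HEPES pH 7.4, 125 mM NaCl, 5 mM CaCl2, 0.01% Tween20 was preincubated 15 min at room temperature with compound (up to 114 uM), then FITC-alphaIIb peptide (100 nM) added for 15 min; fluorescence polarization read.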

[15] = Primary qHTS for small molecule stabilizers of the endoplasmic reticulum resident proteome: Secreted ER Calcium Modulated Protein (SERCaMP) assay (AID 1508630); also: % is scaled to controls: 0 for no effect and ±100 for the full control effect
In short: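 The SH-SY5Y reporter protocol was run at 3 concentrations up to 38.3 uM (primary) or 11 concentrations (follow-up): 16 h compound, 100 nM thapsigargin for 4 h, then extracellular luciferase luminescence.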

[16] = molecular target: Rap guanine nucleotide exchange factor 3 (Homo sapiens) (UniProt O95398); experiment: Confirmatory qHTS for agonist of cAMP-regulated guanine nucleotide exchange factor 3 (EPAC1) (AID 1645881);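 also: EPAC1 catalysed release of BODIPY-GDP from Rap1B seen as fluorescence loss; 100% = effect of cAMP agonist control; nearly all actives have a fitted effect of over 75% in size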
Chain of Rap guanine nucleotide exchange factor 3 (Homo sapiens) (O95398 whole entry, looked up): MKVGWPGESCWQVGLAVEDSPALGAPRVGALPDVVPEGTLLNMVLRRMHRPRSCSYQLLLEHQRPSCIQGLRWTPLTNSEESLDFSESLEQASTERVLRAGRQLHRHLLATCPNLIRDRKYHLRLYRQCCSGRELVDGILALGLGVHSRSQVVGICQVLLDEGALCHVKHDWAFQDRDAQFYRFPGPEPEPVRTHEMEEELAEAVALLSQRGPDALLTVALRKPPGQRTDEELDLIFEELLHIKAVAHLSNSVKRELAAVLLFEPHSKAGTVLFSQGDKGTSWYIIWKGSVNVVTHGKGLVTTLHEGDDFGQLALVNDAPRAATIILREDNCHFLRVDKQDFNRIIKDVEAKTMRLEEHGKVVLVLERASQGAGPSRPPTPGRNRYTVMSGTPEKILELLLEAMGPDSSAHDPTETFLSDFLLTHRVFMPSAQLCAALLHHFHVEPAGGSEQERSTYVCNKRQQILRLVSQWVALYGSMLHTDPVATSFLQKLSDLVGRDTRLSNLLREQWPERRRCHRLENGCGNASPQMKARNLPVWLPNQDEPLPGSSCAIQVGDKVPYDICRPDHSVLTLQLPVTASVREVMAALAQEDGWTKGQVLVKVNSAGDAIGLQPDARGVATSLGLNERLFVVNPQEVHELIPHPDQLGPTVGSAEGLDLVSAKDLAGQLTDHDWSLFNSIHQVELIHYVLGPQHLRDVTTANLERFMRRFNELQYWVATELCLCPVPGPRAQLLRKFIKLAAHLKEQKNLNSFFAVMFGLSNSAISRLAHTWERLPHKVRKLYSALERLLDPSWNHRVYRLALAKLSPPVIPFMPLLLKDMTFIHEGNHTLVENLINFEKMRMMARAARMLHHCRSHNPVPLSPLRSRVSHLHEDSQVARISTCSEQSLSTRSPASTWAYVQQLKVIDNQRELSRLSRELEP

[17] = molecular target: Rap guanine nucleotide exchange factor 4 (Homo sapiens) (UniProt Q8WZA2); experiment: Confirmatory qHTS for agonist of cAMP-regulated guanine nucleotide exchange factor 4 (EPAC2) (AID 1645884);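 also: nucleotide exchange releases bodipy-GDP from Rap1 and this lowers its fluorescence; % is scaled to controls: 0 for no effect and ±100 for the full control effect; nearly all actives have a fitted effect of over 65% in size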
Chain of Rap guanine nucleotide exchange factor 4 (Homo sapiens) (Q8WZA2 whole entry, looked up): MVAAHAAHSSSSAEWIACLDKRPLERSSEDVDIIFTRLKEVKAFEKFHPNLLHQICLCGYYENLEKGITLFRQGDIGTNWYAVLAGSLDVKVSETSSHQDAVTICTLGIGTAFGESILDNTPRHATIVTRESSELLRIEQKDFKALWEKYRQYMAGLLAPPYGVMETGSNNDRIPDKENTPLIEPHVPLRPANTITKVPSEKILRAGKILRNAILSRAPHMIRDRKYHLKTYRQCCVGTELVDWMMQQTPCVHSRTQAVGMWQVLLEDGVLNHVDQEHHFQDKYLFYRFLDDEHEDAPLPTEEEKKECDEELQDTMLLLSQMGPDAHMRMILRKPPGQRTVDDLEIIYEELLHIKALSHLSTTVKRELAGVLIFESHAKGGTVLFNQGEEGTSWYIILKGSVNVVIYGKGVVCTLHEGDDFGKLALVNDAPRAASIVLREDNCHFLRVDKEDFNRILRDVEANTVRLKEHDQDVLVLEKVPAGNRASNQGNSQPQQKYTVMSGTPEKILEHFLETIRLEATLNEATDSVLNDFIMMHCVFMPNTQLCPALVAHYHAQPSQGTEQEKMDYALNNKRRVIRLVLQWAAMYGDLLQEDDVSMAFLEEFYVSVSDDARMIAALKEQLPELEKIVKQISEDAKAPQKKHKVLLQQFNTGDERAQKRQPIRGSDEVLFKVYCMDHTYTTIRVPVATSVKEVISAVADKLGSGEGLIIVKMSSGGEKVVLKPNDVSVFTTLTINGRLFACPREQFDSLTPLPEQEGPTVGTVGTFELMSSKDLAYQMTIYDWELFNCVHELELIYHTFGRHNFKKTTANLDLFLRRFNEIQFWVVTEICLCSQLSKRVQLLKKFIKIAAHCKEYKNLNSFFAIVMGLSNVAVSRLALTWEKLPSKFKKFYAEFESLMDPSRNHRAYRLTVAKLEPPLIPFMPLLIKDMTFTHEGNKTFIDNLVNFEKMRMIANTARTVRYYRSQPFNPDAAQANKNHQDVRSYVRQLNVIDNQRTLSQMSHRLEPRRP

[18] = molecular target: Rap guanine nucleotide exchange factor 4 (Homo sapiens) (UniProt Q8WZA2); experiment: Confirmatory qHTS for antagonist of cAMP-regulated guanine nucleotide exchange factor 4 (EPAC2) (AID 1645885); also: % is scaled to controls: 0 for no effect and ±100 for the full control effect; nearly all actives have a fitted effect of over 25% in size
[19] = molecular target: Metallo-beta-lactamase type 2 (Klebsiella pneumoniae) (UniProt C7C422); experiment: qHTS to identify inhibitors of the New Delhi Metallo-beta-lactamase (NDM): assay validation screen against the NCATS LOPAC Collection (AID 1794843)
Chain of Metallo-beta-lactamase type 2 (Klebsiella pneumoniae) (C7C422 whole entry, looked up): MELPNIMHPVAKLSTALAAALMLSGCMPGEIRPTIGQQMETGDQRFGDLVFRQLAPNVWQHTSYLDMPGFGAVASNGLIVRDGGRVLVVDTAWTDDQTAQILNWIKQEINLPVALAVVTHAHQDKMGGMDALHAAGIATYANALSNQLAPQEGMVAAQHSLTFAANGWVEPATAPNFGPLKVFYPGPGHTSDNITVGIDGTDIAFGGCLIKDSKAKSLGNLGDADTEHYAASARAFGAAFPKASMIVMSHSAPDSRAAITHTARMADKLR
In short: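 NDM-1 at 2 nM final in 50 mM HEPES pH 7.0 with 1 uM ZnSO4 and 0.01% Tween20 was preincubated with library compounds in DMSO. Nitrocefin (50 uM stock) was then added, and absorbance at 485 nm was read at the kinetic plateau.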

[20] = molecular target: Glutathione peroxidase 1 (Homo sapiens) (UniProt P07203); experiment: Primary qHTS Assay for Inhibitors of Recombinant Selenoprotein Glutathione Peroxidase 1 (GPX1) (AID 1845191); also: % is scaled to controls: 0 for no effect and ±100 for the full control effect; nearly all actives have a fitted effect of over 65% in size
In short: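 GPX1 10 nM, GR 100 nM, GSH 1 mM, NADPH 0.5 mM, CHP 0.5 mM (final). 30-min cpd preincubation, RT. Ex340/Em450 read t=0, t=15 min.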

[21] = molecular target: Phospholipid hydroperoxide glutathione peroxidase GPX4 (Homo sapiens) (UniProt P36969); experiment: Primary qHTS Assay for Inhibitors of Recombinant Selenoprotein Glutathione Peroxidase 4 (GPX4) (AID 1845192); conditions: outcome: dose series up to 50 µM unless noted; also: series mostly up to about 50 µM; % is scaled to controls: 0 for no effect and ±100 for the full control effect; nearly all actives have a fitted effect of over 65% in size
In short: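 qHTS, GR-coupled: GPX4 200 nM + cpd 30 min RT → GSH 1 mM, NADPH 0.5 mM, GR 100 nM → CHP 0.5 mM start; fluor 340/450 at t0 and t15 min; no-enzyme wells as control.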

N#C/C(=C\c1ccc(O)c(O)c1)C(=O)Nc1ccccc1
inactive: outcome [1] | outcome [2] | max response [3] 12.5% | outcome [4] | Potency [5] | outcome [6] | Potency [9] | outcome [10] | outcome [11] | Potency [12] | outcome [13] | outcome [14] | Potency [15] | outcome [16] | outcome [17] | Potency [18] | Potency [19] | Potency [20] | Potency [21]
active: Potency [7] 39.8 µM | Potency [8] 3.36 µM
